We go through 20 compounds from PubChem BioAssay AID652067 (The Scripps Research Institute Molecular Screening Center, 2013).

Hit rate of the full screen: of about 370,000 compounds, about 5,400 (1.5%) were called active. The entries come from a sample that favours actives as a whole. Unmarked numbers belong to inactive results.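 The calls were made as follows: active = activation above the mean of all tested compounds plus 3 SD (cut at about 5.5% in these data); inactive = the rest.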

For this experiment, the system named is DAF-12 nuclear receptor (Haemonchus contortus). Briefly: H. contortus DAF-12 nuclear receptor activators, primary screen, cell-based, luminescence, HEK293, lit1-tk-luc reporter (AID 652067).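 Also: 100% = response to 3 µM Δ7-dafachronic acid high control.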 As to conditions: HEK293 hcDAF-12 lit1-tk-luc reporter, at 6.8 µM, hits give high values.
Consider `CN(c1ccccc1)c1ccc([N+](=O)[O-])c2nonc12`, for which the activation was -1.36%.

On to `COc1ccc(C(=O)CC2C(=O)N(C)C(=O)N(C)C2=O)cc1`, for which the activation is 0.97%.

Turning to `COc1ccc(C(=O)C2CN(C)CC2C(=O)c2ccc(OC)cc2)cc1` (stereo not given), the activation is 8.46% (active).

With `CCC/C(=N\O)c1c[nH]c2ccccc12`, the activation was 6.34% (active).

With `CCCCCn1c(=O)c(C(=O)Nc2c(C)n(C)n(-c3ccccc3)c2=O)c(O)c2ccccc21`, the activation is -0.09%.

Turning to `Cc1ccccc1CCC[C@@H](CC1CCCCC1)CN(C)C(=O)Oc1ccccc1`, the activation is 4.88%.

Turning to `CNP1(NC)=Nc2nn(-c3ccccc3)c(N)c2C(c2ccccc2)=N1`, the activation is -1.95%.

Take `CCCCCn1c(=O)c(C(=O)NCc2ccccc2)c(O)c2ccccc21`: the activation was -0.29%.

On to `COP(=O)(Sc1ccccc1)C(Cc1ccccc1)NC(=O)OCc1ccccc1` (stereo not given), for which the activation is -1.13%.

For the compound `Cc1ccc(C2CN(C)CC2C(=O)c2ccc(F)cc2)cc1` (stereo not given), the activation is 0.06%.

For the compound `Cc1cc(C)c2c(c1)NP(=S)(c1ccccc1)N2` (stereo not given), the activation is 4.47%.

Consider `CS(=O)(=O)N1CCC2CCNC2C1` (stereo not given), for which the activation was -0.6%.

Take `COc1ccc2c(c1)NP(=S)(c1ccccc1)N2` (stereo not given): the activation was 13.1% (active).

Regarding `CN(C)CC1CCCCC1OC(=O)c1ccc(Cl)c(Cl)c1` (stereo not given), the activation was 0.25%.

`CO[C@H]([C@H](C)/C=C/N(C)C=O)[C@@H](C)C(=O)CC[C@H](C)[C@H](O)[C@H](C)[C@H]1OC(=O)/C=C/C(C)=C/[C@H](O)[C@H](OC)C[C@@H]2C=CC[C@@H](C[C@H](OC)[C@@]3(CO3)[C@@H](OC)C[C@@H](OC)[C@@H]1C)O2`: the activation is 0.14%.

`COc1ccc(-c2nc(CS(=O)CC(=O)N3CCC4(CC3)OCCO4)c(C)o2)cc1` (stereo not given): the activation is -0.05%.

Consider `O=C(CCN1CCCCC1)NCC(=O)Nc1ccc(Br)cc1C(=O)c1ccccc1`, for which the activation is -0.6%.

For the compound `CCOc1ccc(C2SCC(=O)Nc3c2c(C)nn3C2CCOC(C)(C)C2)cc1` (stereo not given), the activation is -2.48%.

As to `CCCCn1c(=O)c(C(=O)Nc2ccccc2Cl)c(O)c2ccccc21`, the activation is 5.68% (active).

As to `CN1CCN(/N=C/c2c[nH]c3ccccc23)CC1`, the activation was 1.53%.
